U2OS ROS induce: ROS inducers in U2OS cancer cells, primary screen, cell-based, H2DCF-DA fluorescence; U2OS ROS induction; ROS induction (% of piperlongumine), % at 10 µM; hit rate 2% among 46,000; in the data active = ROS induction above about 79%, passing the limit was not always enough;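 note: 0% = DMSO vehicle median and 100% = reference compound median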
* = called active by the depositor. The entries come from a sample that favours hits as a whole.

SMILES	U2OS ROS induce
C[C@@H]1CN([C@@H](C)CO)C(=O)c2cc(NS(=O)(=O)c3ccc(F)cc3)ccc2O[C@@H]1CN(C)S(=O)(=O)c1ccc(F)cc1	-5
N#Cc1c(C(F)(F)F)cc(-c2cccs2)nc1SCC(=O)Nc1ccccc1C(F)(F)F	8
CN1CCN(C2=Nc3ccccc3Sc3ccc(Cl)cc32)CC1	44
NC(=O)CCNCc1ccccc1	-5
CC(C)NC(=O)N(C)C[C@@H]1Oc2c(NC(=O)Nc3ccc4c(c3)OCO4)cccc2C(=O)N([C@@H](C)CO)C[C@H]1C	-12
COc1cc2cc(C)nc(Cc3cccc4ccccc34)c2cc1OC	64
COCCOC(=O)N1C(=O)[C@@]2(c3ccccc31)[C@H](C(=O)N1CCN(c3ncccn3)CC1)[C@H]1C(=O)O[C@H](c3ccccc3)[C@H](c3ccccc3)N1[C@@H]2c1ccccc1OCCO	122*
C[C@@H]1CN([C@@H](C)CO)C(=O)c2cccc(NS(C)(=O)=O)c2O[C@@H]1CN(C)Cc1ccncc1	2
C[C@@H]1CN([C@@H](C)CO)C(=O)c2cc(NS(=O)(=O)c3cn(C)cn3)ccc2O[C@H]1CN(C)Cc1ccc(-c2ccccc2)cc1	15
Cc1ccc(CNC(=O)CSc2nc3ccsc3c(=O)n2C2CC2)cc1	8
Cc1nc2ccccc2n1Cc1cccc(Cl)c1	-13
C[C@@H]1CN([C@@H](C)CO)C(=O)Cc2cc(NC(=O)CCC(F)(F)F)ccc2O[C@@H]1CN(C)S(C)(=O)=O	19
O=C(c1ccco1)N1CCN(c2ccc(C(F)(F)F)cn2)CC1	8
C[C@H]1CN([C@@H](C)CO)C(=O)c2cc(NC(=O)CCN3CCOCC3)ccc2O[C@H]1CN(C)Cc1ccncc1	-1
COc1cc(NS(=O)(=O)c2ccc(N)cc2)ncn1	2
COC(=O)CCCCCCC(=O)N/N=C/c1c(F)c(F)c(F)c(F)c1F	266*
COc1ccc(S(=O)(=O)N(C)C[C@H]2Oc3ccc(NC(=O)CCCCCC(=O)Nc4ccccc4N)cc3C(=O)N([C@@H](C)CO)C[C@H]2C)cc1	22
C[C@@H]1CN([C@@H](C)CO)C(=O)c2cc(NC(=O)Nc3cccc4ccccc34)ccc2O[C@@H]1CN(C)Cc1ccc2c(c1)OCO2	-8
C[C@H](CO)N1C[C@H](C)[C@H](CN(C)Cc2ccc(Oc3ccccc3)cc2)Oc2c(NC(=O)c3cnccn3)cccc2C1=O	34
C[C@@H]1CCCCO[C@H](CN(C)C(=O)Nc2ccc3c(c2)OCO3)[C@@H](C)CN([C@H](C)CO)C(=O)c2cc(NC(=O)Nc3ccccc3)ccc2O1	26
Cc1ccc(-c2nc3ccccc3o2)cc1NC(=O)COc1ccccc1[N+](=O)[O-]	-13
Cc1cc([N+](=O)[O-])nn1CC(=O)Nc1cc(Cl)cc(Cl)c1	-5
COc1ccc(-c2nc3ccccc3s2)cc1	-5
COc1ccc(/C=C2\SC(=S)N(CCCC(=O)O)C2=O)cc1OC	138*
CN1CCN(NC(=O)CCN2C(=O)/C(=C\c3ccccc3)SC2=S)CC1	4
SMILES	U2OS ROS induce
C[C@@H]1CN([C@@H](C)CO)C(=O)CCCn2nncc2CO[C@@H]1CN(C)Cc1ccc(-c2ccccc2)cc1	91*
COc1ccc(CN(C)C[C@@H]2Oc3ccc(NC(=O)Cc4cn(C)c5ccccc45)cc3C(=O)N([C@@H](C)CO)C[C@H]2C)cc1	32
COCCOC(=O)N1C(=O)[C@@]2(c3cc(C#CC4(O)CCCCCC4)ccc31)[C@H](c1ccc(O)cc1)N1[C@H](c3ccccc3)[C@H](c3ccccc3)OC(=O)[C@H]1[C@@H]2C(=O)N1CCN(c2ncccn2)CC1	8
COc1cccc(CN(C)C[C@H]2OCc3cnnn3CCCC(=O)N([C@H](C)CO)C[C@H]2C)c1	27
C[C@@H]1CCCCO[C@H](CN(C)C(=O)c2ccncc2)[C@@H](C)CN([C@H](C)CO)C(=O)c2cc(NC(=O)NC3CCCCC3)ccc2O1	123*
C[C@H](CO)N1C[C@H](C)[C@H](CN(C)Cc2ccc(Oc3ccccc3)cc2)Oc2ccc(NS(=O)(=O)c3ccc(F)cc3)cc2CC1=O	114*
Cc1ccc(S(=O)(=O)N(C)C[C@H]2Oc3ccc(NC(=O)Nc4ccc(C(F)(F)F)cc4)cc3CC(=O)N([C@@H](C)CO)C[C@H]2C)cc1	36
C[C@@H]1CN([C@H](C)CO)C(=O)Cc2cc(NC(=O)Nc3ccccc3)ccc2O[C@@H]1CN(C)Cc1ccc2c(c1)OCO2	21
C[C@@H]1CCCCO[C@H](CN(C)C(=O)c2ccccc2)[C@@H](C)CN([C@H](C)CO)C(=O)c2cc(NS(=O)(=O)c3ccc(F)cc3)ccc2O1	-1
COc1cccc(CNC(=O)c2cnn3c(C)c(Cc4c(C)cc(C)cc4C)c(C)nc23)c1	142*
O=C1N(CCS(=O)(=O)c2ccccc2)Cc2ccccc2C[C@]12N=C(c1ccc(OCCCO)cc1)O[C@@H]2c1ccccc1	99*
Clc1ccccc1CNc1nc2ccccc2n1CCN1CCOCC1	6
COC1OC(C)C(OCc2ccccc2)C(O)C1O (centres undefined)	0
O=C(ON1C(=O)c2ccccc2C1=O)C1CCCCC1	-15
COc1ccc(S(=O)(=O)Nc2cccc3c2O[C@H](CN(C)S(=O)(=O)c2cn(C)cn2)[C@H](C)CN([C@@H](C)CO)C3=O)cc1	-12
C[C@@H]1CN([C@H](C)CO)C(=O)Cc2cc(NC(=O)Cc3cn(C)c4ccccc34)ccc2O[C@H]1CN(C)Cc1ccc(Oc2ccccc2)cc1	15
